Results filed as inconclusive are left out. The source made the active and inactive calls. How the source made its calls, unless noted: active means hit-call score of the fitted dose curve at least 0.9, where 1 is the maximum; inconclusive means response in the unintended direction; inactive means score below 0.9.

Test [1] concerns the target Cellular tumor antigen p53 (Homo sapiens) (UniProt P04637). Put plainly: TOX21_p53_BLA_p4_ratio: Tox21 HCT-116 p53 Agonism Beta-lactamase Assay, Ratio, Phase 4 (AID 2283601). The method, boiled down:
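Signal is the blue/green (460nm/530nm) ratio of cleaved versus uncleaved CCF4-AM substrate, read after 2 h substrate loading. Cells were HCT116 carrying the p53-responsive beta-lactamase reporter, dosed 16 h at 37C, 5% CO2; CellTiter-Glo measured in parallel.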

Test [2] is described as follows: Tanguay_ZF_120hpf_MORT_legacy: (Legacy) Oregon State University Tanguay Lab 120 Hour Post-fertilization zebrafish Assay for Mortality (AID 2283633). The method, boiled down:
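Dechorionated Tropical 5D wild-type zebrafish embryos, one per well from 6 hpf, static exposure in 0.64% DMSO at 28C until 120 hpf. Mortality scored as binary by brightfield microscopy at 24 and 120 hpf.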

Test [3] can be described thus: Tanguay_ZF_120hpf_YSE_legacy: (Legacy) Oregon State University Tanguay Lab 120 Hour Post-fertilization zebrafish Assay for Yolk Sac Edema (AID 2283634). Summed up: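 Dechorionated Tropical 5D wild-type zebrafish embryos were exposed statically, one per well, from 6 to 120 hpf at 28C in 0.64% DMSO. Yolk sac edema was scored present/absent by brightfield at 120 hpf, and dead embryos were excluded.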

Test [4] in a line: Tanguay_ZF_120hpf_AXIS_legacy: (Legacy) Oregon State University Tanguay Lab 120 Hour Post-fertilization zebrafish Assay for Body Axis Malformation (AID 2283635). The method, boiled down:
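Dechorionated wild-type Tropical 5D zebrafish embryos, one per well, statically exposed from 6 hpf to 120 hpf at 28C in 0.64% DMSO final. Body axis malformation scored present/absent by brightfield microscopy at 120 hpf; dead embryos excluded.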

Test [5] in a line: Tanguay_ZF_120hpf_EYE_legacy: (Legacy) Oregon State University Tanguay Lab 120 Hour Post-fertilization zebrafish Assay for Eye Malformation (AID 2283636).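 Further: binary presence or absence of eye malformation scored by brightfield in 120 hpf larvae.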 Summed up:
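Binary brightfield scoring of eye defects at 120 hpf after static exposure from 6 hpf of single pronase-dechorionated wild-type embryos (28C, 0.64% DMSO). Non-mortality endpoints omitted where embryos died; fit vs DMSO.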

Test [6] can be described thus: Tanguay_ZF_120hpf_SNOU_legacy: (Legacy) Oregon State University Tanguay Lab 120 Hour Post-fertilization zebrafish Assay for Snout Malformation (AID 2283637). The method, boiled down: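 Binary snout-malformation call at 120 hpf in wild-type 5D embryos, chorion removed by pronase, under static exposure from 6 hpf at 28C (0.64% DMSO). Embryos dying by 24 or 120 hpf excluded.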

Test [7] can be described thus: Tanguay_ZF_120hpf_JAW_legacy: (Legacy) Oregon State University Tanguay Lab 120 Hour Post-fertilization zebrafish Assay for Jaw Malformation (AID 2283638). The method, boiled down:
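Dechorionated Tropical 5D wild-type zebrafish embryos, one per well, exposed statically from 6 hpf to 120 hpf at 28C in 0.64% DMSO. Jaw malformation was scored by brightfield microscopy as present or absent. It was not scored in dead embryos.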

The nature of test [8]: Tanguay_ZF_120hpf_OTIC_legacy: (Legacy) Oregon State University Tanguay Lab 120 Hour Post-fertilization zebrafish Assay for Otic Vesicle Malformation (AID 2283639). The method, boiled down:
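Wild-type zebrafish larvae, whole-embryo exposure from early stage to 120 hpf at 28C. Binary brightfield scoring of otic vesicle morphology, fitted in the positive direction against the DMSO baseline.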

A short description of test [9]: Tanguay_ZF_120hpf_BRAI_legacy: (Legacy) Oregon State University Tanguay Lab 120 Hour Post-fertilization zebrafish Assay for Brain Malformation (AID 2283641). Summed up:
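Tropical 5D wild-type zebrafish embryos exposed statically until 120 hpf at 28C, 0.64% DMSO final, sealed and dark. Brain malformation scored present/absent by brightfield at 120 hpf; dead embryos excluded. Trimethyltin chloride 5uM positive control.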

Test [10] is described as follows: Tanguay_ZF_120hpf_PFIN_legacy: (Legacy) Oregon State University Tanguay Lab 120 Hour Post-fertilization zebrafish Assay for Pectoral Fin Malformation (AID 2283648).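 Further: each larva judged yes or no for fin defect by brightfield with dead larvae skipped.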 The method, boiled down: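 Pectoral fin malformation was recorded as a binary endpoint at 120 hpf in wild-type Tropical 5D larvae, which had been dechorionated and exposed statically from 6 hpf at 28C in 0.64% DMSO. Dead embryos were excluded.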

Test [11] is described as follows: Tanguay_ZF_120hpf_CFIN_legacy: (Legacy) Oregon State University Tanguay Lab 120 Hour Post-fertilization zebrafish Assay for Caudal Fin Malformation (AID 2283649). Summed up:
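Dechorionated Tropical 5D wild-type embryos, one per well from 6 hpf, static exposure to 120 hpf at 28C in 0.64% DMSO. Caudal fin malformation scored by brightfield as present/absent; not scored in dead embryos.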

Test [12] in a line: Tanguay_ZF_120hpf_PIG_legacy: (Legacy) Oregon State University Tanguay Lab 120 Hour Post-fertilization zebrafish Assay for Pigmentation Malformation (AID 2283650). Summed up:
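Pigment malformation recorded as a binary call at 120 hpf in zebrafish (Tropical 5D) exposed singly from 6 hpf after pronase dechorionation. Static, sealed, 28C exposure, 0.64% DMSO; mortality excludes scoring; positive-direction fit against DMSO.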

The nature of test [13]: Tanguay_ZF_120hpf_CIRC_legacy: (Legacy) Oregon State University Tanguay Lab 120 Hour Post-fertilization zebrafish Assay for Circulatory Malformation (AID 2283651). The method, boiled down: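 Binary circulatory-malformation call at 120 hpf via brightfield imaging, relative to DMSO controls. Embryos (5D strain, chorion removed) received static, light-shielded exposure at 28C.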

The nature of test [14]: Tanguay_ZF_120hpf_TRUN_legacy: (Legacy) Oregon State University Tanguay Lab 120 Hour Post-fertilization zebrafish Assay for Truncated Body (AID 2283655). Summed up:
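Dechorionated Tropical 5D wild-type embryos placed singly from 6 hpf and statically exposed to 120 hpf at 28C, final DMSO 0.64%. Truncated body scored as present/absent by brightfield; not scored in dead embryos.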

A short description of test [15]: Tanguay_ZF_120hpf_NC_legacy: (Legacy) Oregon State University Tanguay Lab 120 Hour Post-fertilization zebrafish Assay for Notochord and Tail Malformation (AID 2283656). Summed up:
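Binary notochord-distortion calls, made by brightfield inspection, form the read-out; activity is fitted in the positive direction against DMSO. Exposure ran statically from 6 to 120 hpf at 28C with 0.64% DMSO.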

A short description of test [16]: Tanguay_ZF_120hpf_TR_legacy: (Legacy) Oregon State University Tanguay Lab 120 Hour Post-fertilization zebrafish Assay for Touch Response (AID 2283667). Summed up: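 Binary touch-response endpoint in larvae at 120 hpf after static waterborne exposure from embryo stage (28°C, 0.64% DMSO vehicle, 5 uM trimethyltin chloride as positive control); embryos dead at 24 or 120 hpf excluded; fitted as gain versus DMSO.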

A short description of test [17]: STM_H9_OrnithineISnorm_perc: Stemina devTOX quickPredict H9 human embryonic stem cell (hESC)-based Assay for Ornithine (ORN) Metabolite Biomarker, Normalized (AID 2283712; active means hit-call score of the fitted dose curve at least 0.9, where 1 is the maximum; inactive means score below 0.9;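 further: ornithine released into spent medium during last day measured by mass spectrometry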). The method, boiled down: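 Metabolite endpoint from spent media of pluripotent H9 cells treated 72 h with daily re-feeding; ornithine measured by UPLC-HRMS against its 13C spike-in and referenced to the median 0.1% DMSO vehicle response.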

Test [18] in a line: STM_H9_CystineISnorm_perc: Stemina devTOX quickPredict H9 human embryonic stem cell (hESC)-based Assay for Cystine (CYSS) Metabolite Biomarker, Normalized (AID 2283713; active means hit-call score of the fitted dose curve at least 0.9, where 1 is the maximum; inactive means score below 0.9). The method, boiled down: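 Normalized cystine level in conditioned medium from the final 24h of a 72h treatment of pluripotent H9 cells (daily media and compound renewal). Quantified by UPLC-HRMS with C13-labeled internal standard; scaled to median of 0.1% DMSO vehicle wells.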

Cellular tumor antigen p53 (Homo sapiens), sequence (P04637 whole entry, looked up): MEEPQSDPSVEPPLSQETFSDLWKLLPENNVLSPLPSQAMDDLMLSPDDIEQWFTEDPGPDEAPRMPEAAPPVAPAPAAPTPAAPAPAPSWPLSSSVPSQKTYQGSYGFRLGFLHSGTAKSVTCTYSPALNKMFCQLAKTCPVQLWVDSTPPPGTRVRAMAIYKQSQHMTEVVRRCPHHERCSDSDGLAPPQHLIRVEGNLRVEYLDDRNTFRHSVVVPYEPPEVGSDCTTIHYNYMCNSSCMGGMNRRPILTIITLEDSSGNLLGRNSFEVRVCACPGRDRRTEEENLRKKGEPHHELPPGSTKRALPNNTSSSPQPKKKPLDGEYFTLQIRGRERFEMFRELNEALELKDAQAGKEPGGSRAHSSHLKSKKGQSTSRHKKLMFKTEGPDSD

Broadly, the AC50 is the concentration at which the activity in the assay is half-maximal. For the molecule `c1cc[n+]2c(c1)-c1cccc[n+]1CC2`, the result in test [1], in [2], in test [3], in test [4], in test [5] and in [6] was inactive. The outcome in test [7], in test [8], in test [9], in test [10], in test [11] and in test [12] was inactive. In addition, the molecule was called inactive in test [13], in test [14], in test [15] and in test [16]. In addition, the AC50 in test [17] was 8.35 µM (active); in [18], 1.7 µM (active).

The record behind these values is PubChem BioAssay (EPA / NIEHS).
